# Sampled rows, rich in hits. Any-hit rate of the full collection: about 1.1%.
# GLS inhibitor – inhibitors of human glutaminase (GLS); O94925; GLS enzymatic activity, qHTS titration; Potency, µM (titrated, usually from 45.5 µM), for the others: at the highest dose activity change, negative = inhibition, hits mostly inhibitors; actives 0.21% (n = 410,000); further: on the % scale 0 is the no-effect control and ±100 the full control effect
#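 hKGA; 45 mM KH2PO4 pH 8.2 + 0.02% Tween-20; cpd via pin tool; 1 mM Gln soln; GluOx/HRP/Amplex Red; RT 30 min; fluor. t0 & final.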
# VDR inh – inhibitors of human vitamin D receptor. P11473. VDR-SRC2-3 peptide fluorescence polarization, 2 h. Potency, µM, for inactives: max response, negative = inhibition, actives largely listed as inhibitors. actives 0.93% (n = 400,000). AID 504847; further: on the % scale 0 is the no-effect control and ±100 the full control effect
# Target sequence (P11473 whole entry, looked up): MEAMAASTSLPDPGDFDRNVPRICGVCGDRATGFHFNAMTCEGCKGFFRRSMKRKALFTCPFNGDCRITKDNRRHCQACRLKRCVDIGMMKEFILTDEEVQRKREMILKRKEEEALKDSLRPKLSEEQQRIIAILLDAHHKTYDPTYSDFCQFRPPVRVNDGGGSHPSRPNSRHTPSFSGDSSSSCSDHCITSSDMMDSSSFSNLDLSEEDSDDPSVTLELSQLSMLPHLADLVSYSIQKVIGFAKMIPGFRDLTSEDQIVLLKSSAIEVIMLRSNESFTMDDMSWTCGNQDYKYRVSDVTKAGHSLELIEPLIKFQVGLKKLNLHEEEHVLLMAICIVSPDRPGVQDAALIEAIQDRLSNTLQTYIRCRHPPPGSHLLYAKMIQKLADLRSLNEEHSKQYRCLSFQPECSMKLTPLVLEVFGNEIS
#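 VDR–SRC2-3 interaction, FP format. Cmpds 23 nl via pintool, brief spin, 2 h ambient incubation.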
# Pin1 inhibitor – human Pin1 inhibition; Q13526; Pin1 FP peptide displacement, HiFluor488, 10 min; Potency, µM (top dose mostly 115 µM), for the others: at the highest dose activity, negative = inhibition, most hits filed as inhibitors; actives 0.009% (n = 390,000); active means well fitted inhibition curve with a large enough effect in the polarisation, with a control signal flat, not every such curve was filed as active; inconclusive means small, poorly fitted or top-dose-only effect, or effect the other way, or a change in a side signal; inactive means no such curve, though single readings can be large or run the other way; the % refers to the polarisation; further: on the % scale 0 is the no-effect control and ±100 the full control effect
# Tb PFK inh-1 – T. brucei PFK enzyme inhibition. O15648. T. brucei PFK, ADP-Glo luminescence. Potency, µM (top dose mostly 57.5 µM), inactives show at the top dose activity, negative = inhibition, most hits filed as inhibitors. actives 0.17% (n = 330,000);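 further: 0% = uninhibited 1x PFK enzyme wells and -100% = no-enzyme wells; nearly all actives have a fitted effect of over 60% in size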
#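 In TEA buffer at pH 8.0 with 5 mM MgCl2, enzyme (1.25 nM) converted F6P (0.5 mM) and ATP (0.1 mM) for 45 min at room temperature. ADP product was read by luciferase luminescence.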
# Tb PGK inh – inhibitors of T. brucei phosphoglycerate kinase; PGK/GAPDH coupled, Kinase-Glo luminescence, 60 min; Potency, µM (doses to about 57.5 µM), for the others: at the highest dose activity change, negative = inhibition, most hits filed as inhibitors; actives 0.043% (n = 380,000); AID 602233; further: on the % scale 0 is the no-effect control and ±100 the full control effect; nearly all actives have a fitted effect of over 60% in size
#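 Luminescent ATP detection (Kinase-Glo Plus) follows a 60-minute room-temperature incubation, with wells lacking PGK as controls. Buffer: 100 mM TEA (pH 7.6), 5 mM MgCl2, 0.01% Tween-20. Coupling enzyme GAPDH (100 nM final) supplies unstable 1,3-BPG in-well.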
# TbPFK ATP – orthogonal confirmation of T. brucei phosphofructokinase inhibitors | shares compounds with Tb PFK inh-1 | Tb PFK enzyme, ATP depletion, Kinase-Glo Plus luminescence | Potency, µM (top dose mostly 57.5 µM), for inactives: at the top dose inhibition | actives 47% (n = 1,100) | AID 504636; calls by dose curve; further: nearly all actives have a fitted effect of over 60% in size
# Tb PFK inh-2 – T. brucei PFK enzyme inhibition, hit validation | shares compounds with Tb PFK inh-1 | purified T. brucei PFK, ADP-Glo luminescence, 45 min | Potency, µM (doses to about 57.5 µM), for the others: at the highest dose activity change, negative = inhibition, actives largely listed as inhibitors | actives 41% (n = 1,100) | AID 504637;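 further: plate controls were full PFK enzyme control for no effect and no enzyme control for full effect; nearly all actives have a fitted effect of over 60% in size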
# An asterisk follows results filed as active; i = inactive; ? = inconclusive; / = not tested or not shown; [ ] = dose if it differs, or a comment. Unless noted, the call rests on the fitted dose curve; in most records, active means well fitted curve in the direction sought with a large enough effect; inconclusive means small, poorly fitted or top-dose-only effect, or another doubt; inactive means no such curve, though single readings can be large; an effect the other way counts as inactive or inconclusive. Potency means the concentration at half of the fitted maximal effect.
SMILES,GLS inhibitor,VDR inh,Pin1 inhibitor,Tb PFK inh-1,Tb PGK inh,TbPFK ATP,Tb PFK inh-2
O=C(c1cc2cc([N+](=O)[O-])ccc2oc1=O)n1cccn1,-0.3%,-1.1%,-25.5%,?,-12.2%,-1.3%,19.3%
O=C(NNC(=O)c1cc2cc3ccccc3nc2s1)c1ccc(F)cc1,-15.9%,-9.8%,27.1%,?,?,?,?
O=c1ccnc(NCCc2ccccc2)[nH]1,11.4%,9.8%,5.9%,9.53µM*,-4.8%,21.3µM*,26.9µM*
Cc1cc(C)nc(SCc2nnc(SCc3ccc([N+](=O)[O-])cc3)n2Cc2ccco2)n1,2.8%,4.4%,-2.3%,?,-4.4%,10.7µM*,15.1µM*
NS(=O)(=O)c1ccc(NC(=S)NCc2ccc(F)cc2)cc1,3.8%,?,-2.0%,23.9µM*,-8.5%,10.7µM*,23.9µM*
CCCCCc1cc(O)c2c(c1)OC(C)(C)c1ccc(C)cc1-2,-7.3%,/,/,/,/,/,/
C[C@H](N)C(=O)c1ccccc1,6.6%,/,/,/,/,/,/
O=C(OCC(=O)N1CCN(c2cccc(Cl)c2)CC1)c1ccco1,1.2%,-2.7%,3.7%,21.3µM*,-6.6%,23.9µM*,?
O=C1C2CCCN2C(c2cccnc2)N1c1ccc(Cl)c(Cl)c1 (stereo not given),6.3%,-1.2%,2.5%,-4.7%,0.4%,/,/
Cc1c(C=C2C(=O)N(C)C(=O)N(C)C2=O)c(=O)n(-c2ccccc2)n1C,-3.5%,-5.2%,54.1%,?,i,/,/
CC1(C)C(O)CC(O)[C@]2(C)C1CC(=O)[C@]1(C)C2CC[C@@]2(C)C(c3ccoc3)OC(=O)C3OC321 (stereo not given in full),/,1.2%,/,/,/,/,/
O=C(O)CC1S/C(=N/N=C/c2ccc(-c3ccccc3[N+](=O)[O-])o2)NC1=O (stereo not given),3.2%,79.4µM*,?,?,-16.2%,-30.6%,?
COc1ccccc1NS(=O)(=O)c1cc(NC(=O)c2ccc(Cl)nc2)ccc1N1CCCC1,-1.8%,?,24.1%,16.9µM*,-4.0%,4.78µM*,6.01µM*
O=S(=O)(O)C(F)(F)C(F)(F)C(F)(F)C(F)(F)C(F)(F)C(F)(F)C(F)(F)C(F)(F)F,-2.1%[99.4 µM],/,/,/,/,/,/
S=C=S,2.3%,-2.4%,/,/,/,/,/
O=C(COC(=O)Cc1ccc(Cl)c(Cl)c1)NCc1ccco1,-24.7%,7.4%,-3.3%,?,-1.1%,13.5µM*,?
O=[N+]([O-])c1ccc(NC(=S)NCc2ccc(F)cc2)cc1,17.5%,13.0%,?,?,7.8%,19µM*,?
COC(=O)C12C/C=C\Cc3ccccc3[C@@H]1CNC2=O (stereo not given in full),/,8.7%,/,/,/,/,/
CNC(=S)N1CCN(c2ccc(Cl)c(Cl)c2)CC1,-23.0%,0.2%,-1.6%,26.9µM*,i,13.5µM*,26.9µM*
C/C(=C/CCC(C)[C@H]1CC[C@@]2(C)C3=C(CC[C@]12C)[C@@]1(C)CCC(=O)C(C)(C)[C@@H]1CC3)C(=O)O (stereo not given in full),5.2%,?,39.2%,-10.8%,-3.9%,/,/
O=C(CCCn1c(SCC(=O)c2ccc(O)c(O)c2)nc2ccccc2c1=O)NCC1CCCO1 (stereo not given),6.2%,13.8%,?,?,-20.2%,?,?
CSc1ccc(C(=S)N2CCN(C)CC2)cc1,17.6%,-53.7%,-6.5%,?,-0.5%,21.3µM*,?
COc1ccc(OC)c(C[C@H](C)N)c1,-5.0%[99.4 µM],/,/,/,/,/,/
OCC(Br)(Br)Br,/,3.7%,/,/,/,/,/
O=C1C(=O)N(CCCn2ccnc2)C(c2cccc(Br)c2)/C1=C(\O)c1ccc2c(c1)OCCO2 (stereo not given),17.2%,-23.0%,2.4%,?,-4.5%,?,?
NS(=O)(=O)c1cc(C(=O)OCC(=O)Nc2ccc3[nH]c(=O)[nH]c3c2)ccc1Cl,-4.5%,-16.0%,3.5%,?,-0.2%,/,/
O=C(Oc1ccc([N+](=O)[O-])cc1)N1CCC(N2CCCCC2)CC1,8.0%,-13.9%,1.8%,-0.7%,-10.2%,/,/

# High-throughput results from PubChem.
